This is an account of results in publication PMC8384837, “Expanding the binding specificity for RNA recognition by a PUF domain”.

Common to all, as to experiment: yeast three-hybrid, YBZ-1, SC-Leu-His + 0.5 mM 3-AT, 4 days
Details in all cases: tags: N-Gal4 AD-HA kept; label: inside an RPR1-promoter hybrid RNA with tandem MS2 sites; ssRNA

The target of one assay is PUM1 PUF domain R4-VPT (Homo sapiens, UniProt Q14671 828-1176, N971V;H972P;Q975T). In outline:
(§1)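 Pumilio-1 PUF domain libraries, randomized (NNK) at the three base-contacting residues of each repeat, were co-expressed with matching RNA elements from a centromeric plasmid in strain YBZ-1 (LexA–MS2 coat fusion, HIS3 reporter). Transformants were plated on SC-Leu (input) and SC-Leu-His + 0.5 mM 3-AT (selection) for four days, and repeat regions were PCR-amplified and Illumina-sequenced. The interaction score is the log2 change in variant frequency from input to selection, with pseudocount 1 where absent.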

In a further assay the target is T1, PUM1 PUF domain R6-VFR (Homo sapiens, UniProt Q14671 828-1176, N1043V;Y1044F;Q1047R).
T1 sequence: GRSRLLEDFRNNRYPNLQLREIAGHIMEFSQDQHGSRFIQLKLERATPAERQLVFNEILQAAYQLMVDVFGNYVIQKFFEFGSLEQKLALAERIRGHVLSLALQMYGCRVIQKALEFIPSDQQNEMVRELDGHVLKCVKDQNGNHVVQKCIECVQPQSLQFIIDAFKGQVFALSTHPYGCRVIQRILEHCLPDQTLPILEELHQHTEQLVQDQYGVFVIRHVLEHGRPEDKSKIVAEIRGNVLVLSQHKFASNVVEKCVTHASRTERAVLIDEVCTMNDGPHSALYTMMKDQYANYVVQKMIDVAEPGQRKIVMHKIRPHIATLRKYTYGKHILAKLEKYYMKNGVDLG
In outline: as §1

A further assay has as its target PUM1 PUF domain R3-DYI (Homo sapiens, UniProt Q14671 828-1176, C935D;R936Y;Q939I). In outline:
as §1

The next assay addresses PUM1 PUF domain R7-SRK (Homo sapiens, UniProt Q14671 828-1176, N1080R;E1083K). In short, it runs like this:
as §1

A further assay addresses PUM1 PUF domain R5-NPI (Homo sapiens, UniProt Q14671 828-1176, C1007N;R1008P;Q1011I). In outline: as §1
Another assay concerns the target PUM1 PUF domain R1-KSR (Homo sapiens, UniProt Q14671 828-1176, S863K;R864S;Q867R). In outline: as §1
A further assay deals with PUM1 PUF domain R5-SAS (Homo sapiens, UniProt Q14671 828-1176, C1007S;R1008A;Q1011S). In short, it runs like this: as §1
Another assay deals with PUM1 PUF domain R3-SQE (Homo sapiens, UniProt Q14671 828-1176, C935S;R936Q;Q939E). In short, it runs like this:
as §1

Consider “GGCUAGAACUAGUGGAUCCCCCGGCGCCCGGCGGCUCGAGCCCGGGUAAGUGUAUAUAGUCUGCAUGCCGCCGGGCGCCAUGCCUGCAGGUCGACUCUAGAAAACAUG”, for which, in the assay with PUM1 PUF domain R4-VPT, the binding signal was 2.12 log2 enrichment (interaction score).
The same measure, in the same setting: as for “GGCUAGAACUAGUGGAUCCCCCGGCGCCCGGCGGCUCGAGCCCGGGUAAGUGUACAUAGUCUGCAUGCCGCCGGGCGCCAUGCCUGCAGGUCGACUCUAGAAAACAUG”, the figure is 0.61 log2 enrichment (interaction score).
Consider “GGCUAGAACUAGUGGAUCCCCCGGCGCCCGGCGGCUCGAGCCCGGGUAAGUGUAAAUAGUCUGCAUGCCGCCGGGCGCCAUGCCUGCAGGUCGACUCUAGAAAACAUG”, for which the binding signal in the assay with PUM1 PUF domain R6-VFR was 4.2 log2 enrichment (interaction score); with PUM1 PUF domain R3-DYI, 5.38 log2 enrichment (interaction score).
Take “GGCUAGAACUAGUGGAUCCCCCGGCGCCCGGCGGCUCGAGCCCGGGUAAGUGCAAAUAGUCUGCAUGCCGCCGGGCGCCAUGCCUGCAGGUCGACUCUAGAAAACAUG”: the binding signal in the assay with PUM1 PUF domain R6-VFR was 1.27 log2 enrichment (interaction score).
“GGCUAGAACUAGUGGAUCCCCCGGCGCCCGGCGGCUCGAGCCCGGGUAAGUCUAAAUAGUCUGCAUGCCGCCGGGCGCCAUGCCUGCAGGUCGACUCUAGAAAACAUG”: the binding signal with PUM1 PUF domain R7-SRK is 4.33 log2 enrichment (interaction score).
On to “GGCUAGAACUAGUGGAUCCCCCGGCGCCCGGCGGCUCGAGCCCGGGUAAGUGUUAAUAGUCUGCAUGCCGCCGGGCGCCAUGCCUGCAGGUCGACUCUAGAAAACAUG”, for which the binding signal with PUM1 PUF domain R5-NPI was 2.85 log2 enrichment (interaction score).
Consider “GGCUAGAACUAGUGGAUCCCCCGGCGCCCGGCGGCUCGAGCCCGGGUAAGUGUAAAUCGUCUGCAUGCCGCCGGGCGCCAUGCCUGCAGGUCGACUCUAGAAAACAUG”, for which the binding signal with PUM1 PUF domain R1-KSR is 5.1 log2 enrichment (interaction score).
On the same count and under the same terms, as for “GGCUAGAACUAGUGGAUCCCCCGGCGCCCGGCGGCUCGAGCCCGGGUAAGUGUAAAUUGUCUGCAUGCCGCCGGGCGCCAUGCCUGCAGGUCGACUCUAGAAAACAUG”, the figure is 5.58 log2 enrichment (interaction score).
With “GGCUAGAACUAGUGGAUCCCCCGGCGCCCGGCGGCUCGAGCCCGGGUAAGUGUGAAUAGUCUGCAUGCCGCCGGGCGCCAUGCCUGCAGGUCGACUCUAGAAAACAUG”, the binding signal in the assay with PUM1 PUF domain R5-SAS is 5.82 log2 enrichment (interaction score).
As for “GGCUAGAACUAGUGGAUCCCCCGGCGCCCGGCGGCUCGAGCCCGGGUAAGUGUAAGUAGUCUGCAUGCCGCCGGGCGCCAUGCCUGCAGGUCGACUCUAGAAAACAUG”, in the assay with PUM1 PUF domain R3-SQE, the binding signal was 3.11 log2 enrichment (interaction score).
